Test system: Drosophila S2 cl14 SmoIP sensor cells
Assay: normalized SmoIP GFP fluorescence (untreated unstimulated = 0%, untreated Hh-stimulated = 100%); higher = more Smo activation sensor fluorescence
Details: compound concentration: 2 uM, 24 h
[1] = stimulation: Hh conditioned medium (+Hh)
[2] = stimulation: mock conditioned medium (-Hh)
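Note: flow cytometry read-out as median GFP intensity of gated cells, compounds added 30 min before Hh-conditioned or mock medium, mock-treated cells serving as unstimulated baseline.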

| Compound | normalized SmoIP GFP fluorescence [1] [%] | normalized SmoIP GFP fluorescence [2] [%] |
| --- | --- | --- |
| Nc1nnc(-c2cccc(Cl)c2Cl)c(N)n1 [lamotrigine] | 101 | -3.5 |
| CC[C@@H](C)Nc1cc(C(=O)N[C@H]2C[C@H]3CC[C@@H](C2)N3c2ccc(C(=O)C3CC3)cn2)c(C)cc1C(N)=O | 150 | 18 |
| O=C(c1cncc(Br)c1)N1CCC(N2CCCC2)CC1 | 98.8 | 1.35 |
| CN1CCN(C2=Nc3cc(Cl)ccc3Nc3ccccc32)CC1 [Clozapine(Clozaril)] | 119 | 0.154 |
| O=C(O)CCc1ccc(NCc2cccc(Oc3ccccc3)c2)cc1 | 105 | -2.19 |
| CC(=O)Oc1ccccc1C(=O)O [aspirin-acetylsalicylic-acid] | 101 | -6.51 |
| O=C(Nc1ccccc1)Nc1ccc(-c2ccc(C(=O)[C@@H]3CCC[C@H]3C(=O)O)cc2)cc1 | 128 | -11 |
| C=CC(=O)Nc1ccc2ncnc(Nc3cccc(Br)c3)c2c1 | 125 | -0.662 |
| COc1ccc(C2CNC(=O)C2)cc1OC1CCCC1 (stereo not drawn) [Rolipram] | 92.5 | -1.88 |
| CC(C)OC(=O)C1=CN(C(=O)c2ccc(F)c(F)c2)CC(C)(C)c2c1[nH]c1ccccc21 | 117 | 12.5 |
| Cc1ccc(S(=O)(=O)NC(=O)NN2CC3CCCC3C2)cc1 (stereo not drawn) [gliclazide-diamicron] | 111 | -13.7 |
| Oc1cc(O)c(Cl)cn1 [gimeracil] | 107 | -6.97 |
| O=C(/C=C/c1cccc(S(=O)(=O)Nc2ccccc2)c1)NO [Belinostat] | 189 | 54.6 |
| CC(=O)O[C@]1(C(C)=O)CC[C@H]2[C@@H]3C=C(Cl)C4=CC(=O)[C@@H]5C[C@@H]5[C@]4(C)[C@H]3CC[C@@]21C [cyproterone-acetate] | 142 | -6.79 |

From the supplement of paper PMC5662767
